In the supplement of paper PMC10981050:
“And” between values parts separate entries of the source, which are not always exact repeats. Identical values can stand only once. Counter-ions that a name gives are not always drawn.

Tests used:
Experiment in all cases: cell viability relative to vehicle control; higher = less cytotoxic
Settings in all cases: 10 µM
K562 = system: K562
Outline: (§1)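 Screening covered the Selleck bioactive, kinase and epigenetic probe libraries, less identity-inconsistent compounds, on CRISPR-edited mutant clones and isogenic wild-type clones of four leukaemia lines. Cells, at 2000 per well in 50 µL medium, received a single 10 µM acoustically dispensed dose. After 48 h the supernatant was removed and CellTiter-Glo luminescence was read. Viability was analysed in Genedata Screener as percent of the on-plate vehicle control.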

MARIMO = system: MARIMO
Outline: as §1

MOLM14 = system: MOLM14
Outline: as §1

OCI-AML2 = system: OCI-AML2
Outline: as §1

Row | SMILES | cell viability (K562; SRSF2 genotype: SRSF2 P95H/wt) | cell viability (K562; SRSF2 genotype: SRSF2 wt/wt) | cell viability (MARIMO; SRSF2 genotype: SRSF2 P95H/wt) | cell viability (MARIMO; SRSF2 genotype: SRSF2 wt/wt) | cell viability (MOLM14; SRSF2 genotype: SRSF2 P95H/wt) | cell viability (MOLM14; SRSF2 genotype: SRSF2 wt/wt) | cell viability (OCI-AML2; SRSF2 genotype: P95H/wt) | cell viability (OCI-AML2; SRSF2 genotype: wt/wt)
1 | C=Cc1c(C)c2cc3nc(cc4[nH]c(cc5nc(cc1[nH]2)C(C)=C5CCC(=O)O)c(CCC(=O)OC)c4C)C1(C)C3=CC=C(C(=O)OC)C1C(=O)OC (stereo not drawn) [Verteporfin (Visudyne)] | 68.3% and 75.3% | 70.6% | 87.7% | 85.2% | 80.2% | 59.8% | 69.7% | 77.9%
2 | O=c1c(N=Nc2nccs2)c(-c2ccccc2)[nH]n1-c1nc(-c2ccccc2)cs1 | 88.4% and 89.2% | 88.4% | 94.2% | 106% | 92.9% | 95.9% | 103% | 105%
3 | CN(Cc1cc(Br)cc(Br)c1N)C1CCCCC1 [Bromhexine HCl] | 96.8% and 96.7% | 92.8% | 86.6% | 99.2% | 96.7% | 99.4% | 92.2% | 98.7%
4 | CCCNC(=O)c1cn2ncnc(Nc3cc(C(=O)NC4CC4)ccc3C)c2c1C | 90.9% and 95.7% | 93.3% | 99.5% | 101% | 91.8% | 95.8% | 91.3% | 95.9%
5 | COc1ncnc(NS(=O)(=O)c2ccc(N)cc2)c1OC [Sulfadoxine (Sulphadoxine)] | 103% and 107% | 98.1% | 104% | 105% | 95.4% | 100% | 98.5% | 96.3%
6 | CC(C)=CCC[C@](C)(O[C@@H]1O[C@H](CO[C@@H]2O[C@@H](CO)[C@H](O)[C@H]2O)[C@@H](O)[C@H](O)[C@H]1O)[C@H]1CC[C@]2(C)[C@@H]1[C@H](O)C[C@@H]1[C@@]3(C)CC[C@H](O[C@@H]4O[C@H](CO)[C@@H](O)[C@H](O)[C@H]4O[C@@H]4O[C@H](CO)[C@@H](O)[C@H](O)[C@H]4O)C(C)(C)[C@@H]3CC[C@]12C [Ginsenoside Rc] | 103% and 101% | 100% | 99.1% | 101% | 110% | 99.2% | 104% | 93.5%
7 | CC#C[C@]1(O)CC[C@H]2[C@@H]3CCC4=CC(=O)CCC4=C3[C@@H](c3ccc(N(C)C)cc3)C[C@@]21C [Mifepristone (Mifeprex)] | 84.3% and 91.5% | 86.8% | 86.7% | 90.7% | 79.7% | 89.6% | 104% | 92.6%
8 | COc1ccc(-c2oc3cc(O)cc(O)c3c(=O)c2O)cc1 [kaempferide] | 108% and 104% | 103% | 105% | 119% | 74.6% | 98.2% | 80.7% | 82.7%
9 | Cc1cc(Cn2cnc3c2CC(C(=O)O)N(C(=O)C(c2ccccc2)c2ccccc2)C3)ccc1N(C)C (stereo not drawn) | 100% and 97.2% | 99.5% | 102% | 101% | 94.9% | 97.2% | 100% | 117%
10 | CC(C)(C)C(O)/C=C/c1ccc2c(c1)OCO2 (stereo not drawn) [Stiripentol] | 105% and 95.5% | 101% | 94.5% | 108% | 100% | 107% | 95.3% | 100%
11 | C=C1CCC2C(C)(CO)C(O)CCC2(C)C1CC=C1C=COC1=O (stereo not drawn) [Dehydroandrographolide] | 75.2% and 78.9% | 75.8% | 77.8% | 96.3% | 83.8% | 93.9% | 74.6% | 86.5%
12 | OCCn1cc(-c2cnc3nnn(Cc4ccc5ncccc5c4)c3n2)cn1 | 96.9% and 99.3% | 104% | 105% | 102% | 99.4% | 100% | 97.9% | 97.9%
13 | CCC(C)(C)c1ccc(CC(C)CN2C[C@@H](C)O[C@@H](C)C2)cc1 (stereo partly drawn) [Amorolfine Hydrochloride] | 79.9% and 81.9% | 99.7% | 66.2% | 71.5% | 81.8% | 81.4% | 49.3% | 71.5%
14 | CCC(CC)n1ccc2c(C(=O)NCc3c(C)cc(C)[nH]c3=O)cc(C#N)cc21 | 107% and 101% | 95.5% | 103% | 112% | 100% | 100% | 95% | 102%
15 | OCc1ccc(-c2ccc(-c3ccc(CO)s3)o2)s1 | 56.7% and 54.9% | 7.66% | 63.2% | 66% | 11.3% | 8.82% | 9.11% | 18.3%
16 | COc1cc(C2Oc3ccc(C4Oc5cc(O)cc(O)c5C(=O)C4O)cc3OC2CO)ccc1O (stereo not drawn) [Isosilybin] | 92.6% and 89.8% | 85.4% | 99% | 106% | 104% | 98.9% | 96.8% | 95.3%
17 | NC(=O)[C@@H]1CCCN1C(=O)[C@H](Cc1c[nH]cn1)NC(=O)[C@@H]1CCC(=O)N1 [Protirelin] | 99.8% and 93.1% | 104% | 99.2% | 108% | 101% | 100% | 102% | 100%
18 | COc1cc(Nc2ncc(F)c(Nc3ccc4c(n3)NC(=O)C(C)(C)O4)n2)cc(OC)c1OC [R406(free base)] | 95% and 101% | 104% | 72.2% | 85.1% | 25.2% | 16% | 42.1% | 56.3%

Row | SMILES | cell viability (K562; SRSF2 genotype: SRSF2 P95H/wt) | cell viability (K562; SRSF2 genotype: SRSF2 wt/wt) | cell viability (MARIMO; SRSF2 genotype: SRSF2 P95H/wt) | cell viability (MARIMO; SRSF2 genotype: SRSF2 wt/wt) | cell viability (MOLM14; SRSF2 genotype: SRSF2 P95H/wt) | cell viability (MOLM14; SRSF2 genotype: SRSF2 wt/wt) | cell viability (OCI-AML2; SRSF2 genotype: P95H/wt) | cell viability (OCI-AML2; SRSF2 genotype: wt/wt)
19 | C[C@H](NC(=O)CCC(F)(F)F)C(=O)N[C@@H]1C(=O)N(CCO)c2ncccc2-c2ccccc21 | 103% and 104% | 95.9% | 97.4% | 108% | 109% | 103% | 89.4% | 99.8%
20 | CCOC(=O)/C=C/c1ccc(O)c(OC)c1 [Ethyl ferulate] | 98% and 104% | 104% | 92% | 107% | 98% | 101% | 112% | 108%
21 | COc1cc(F)c(C(C)C)cc1-c1ccc(C(F)(F)F)cc1CN1C(=O)O[C@H](c2cc(C(F)(F)F)cc(C(F)(F)F)c2)[C@@H]1C [Anacetrapib (MK-0859)] | 97.5% and 95.6% | 92.9% | 91.2% | 105% | 98.7% | 99% | 91.8% | 102%
22 | CN1CCN(S(=O)(=O)c2ccc(-c3cnc(N)c(C(=O)Nc4cccnc4)n3)cc2)CC1 | 72.1% and 61.7% | 73.6% | 76.7% | 114% | 40.6% | 42.1% | 30% | 63.3%
23 | CCOC(=O)C1=C(C)NC(C)=C(C(=O)OCC)C1c1ccccc1/C=C/C(=O)OC(C)(C)C [Lacidipine (Lacipil, Motens)] | 51% and 64.8% | 53.2% | 53.8% | 40.3% | 49.7% | 39.8% | 44% | 42.9%
24 | Cc1ccc(S(=O)(=O)c2ccc([N+](=O)[O-])o2)cc1 | 0.16% and 0.25% | 0.18% | 0.21% | 0.25% | 0.19% | 0.2% | 0.21% | 0.26%
25 | Cn1c(N2CCCCS2(=O)=O)nc(C(=O)NCc2ccc(F)cc2)c(O)c1=O | 110% | 113% | 108% | 115% | 112% | 111% | 112% | 102%
26 | CC(C)c1cc(C(=O)N2Cc3ccc(CN4CCN(C)CC4)cc3C2)c(O)cc1O | 21.1% and 29.8% | 24% | 28% | 26.9% | 3.31% | 4.31% | 18.1% | 22.8%
27 | C=C(C)[C@@H]1CC[C@]2(C(=O)O)CC[C@]3(C)[C@H](CC[C@@H]4[C@@]5(C)CC[C@H](OC(=O)CC(C)(C)C(=O)O)C(C)(C)[C@@H]5CC[C@]43C)[C@@H]12 [Bevirimat] | 102% and 101% | 99.7% | 107% | 107% | 106% | 103% | 97% | 108%
28 | NCC(=O)CCC(=O)O [5-Aminolevulinic acid hydrochloride] | 94.7% and 105% | 103% | 109% | 101% | 99.1% | 105% | 108% | 96.3%
29 | CC(C)c1ccccc1Cc1cc(C(=O)Nc2ccc(S(=O)(=O)c3ccccc3C(C)(C)C)cc2)c(O)c(O)c1O | 8.56% and 5.5% | 7.92% | 17.6% | 18.2% | 4.45% | 1.48% | 2.91% | 8.83%
30 | CC(=O)NC(Cc1ccc(O)cc1)C(=O)NC(CCCN=C(N)N)C(=O)NC(Cc1ccccc1)C(N)=O (stereo not drawn) | 87.2% and 83.5% | 85.6% | 84.2% | 88.4% | 87.3% | 85.4% | 87.9% | 87.5%
31 | O=C(O)c1cn(-c2ccc(F)cc2)c2cc(N3CCNCC3)c(F)cc2c1=O [Sarafloxacin HCl] | 99.7% and 102% | 90.9% | 97.8% | 102% | 103% | 99.5% | 102% | 102%
32 | C=C(C(=O)O)C1CCC(C)C2CCC(C)=CC12 (stereo not drawn) [Artemisic acid] | 114% and 110% | 113% | 108% | 90.8% | 104% | 108% | 99.1% | 103%
33 | C[C@]12CC[C@@H]3c4ccc(OC(=O)c5ccccc5)cc4CC[C@H]3[C@@H]1CC[C@@H]2O [Estradiol Benzoate] | 62.1% and 62.4% | 77.2% | 54.6% | 35.6% | 82.6% | 76.1% | 58.4% | 46.7%
34 | CC1=C(C(=O)Nc2ccc3[nH]ncc3c2)C(c2ccc(F)cc2)NC(=O)N1 (stereo not drawn) | 101% and 97.9% | 110% | 102% | 99.9% | 38.5% | 91.7% | 33.7% | 51.5%
35 | NCC(=O)Nc1ccc(-n2nc(C(F)(F)F)cc2-c2ccc3c(ccc4ccccc43)c2)cc1 | 0.38% and 0.39% | 0.29% | 0.31% | 0.5% | 0.18% | 0.22% | 0.19% | 0.23%
36 | CC1=CCC[C@H](C)C(=O)C[C@@H](C(C)C)C(=O)C1 [Curdione] | 93.2% and 88.9% | 83.8% | 93.8% | 90.8% | 91.2% | 87.5% | 91% | 87.2%
